Test results reported in PubChem BioAssay (Tox21).
Activity calls are given as the source filed them. A call without a number means that no potency is given here. Unless noted, the call rests on the fitted dose curve.

Experiments:
[1] = qHTS assay to identify small molecule antagonists of the thyroid receptor (TR) signaling pathway (AID 743065; active means well fitted curve in the direction sought with a large enough effect in the repeat runs; inconclusive means weak or mixed curves; inactive means no such curve, though single readings can be large; an effect the other way counts as inactive or inconclusive; further: nearly all actives have a fitted effect of over 55% in size; further: potency means the concentration at half of the fitted maximal effect)
Procedure, shortened: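 Antagonism measured as loss of luciferase signal in GH3 cells stably carrying a TRE-luciferase reporter, co-treated with compound and T3 (1 nM final) for 23.5 h at 37 C. Viability was read in the same well by CellTiter-Fluor.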

[2] = system: thyroid hormone receptor (rat, GH3 cells); assay: qHTS assay to identify small molecule agonists of the thyroid receptor (TR) signaling pathway (AID 743066)
[3] = target: Estrogen receptor (Homo sapiens) (UniProt P03372); assay: qHTS assay to identify small molecule antagonists of the estrogen receptor alpha (ER-alpha) signaling pathway (AID 743069; active means well fitted curve in the direction sought with a large enough effect in the signal ratio in the repeat runs, not every such curve was filed as active; inconclusive means weak or mixed curves, or effect the other way; inactive means no such curve, though single readings can be large or run the other way; the % refers to the signal ratio)
Chain of Estrogen receptor (Homo sapiens) (P03372 whole entry, looked up): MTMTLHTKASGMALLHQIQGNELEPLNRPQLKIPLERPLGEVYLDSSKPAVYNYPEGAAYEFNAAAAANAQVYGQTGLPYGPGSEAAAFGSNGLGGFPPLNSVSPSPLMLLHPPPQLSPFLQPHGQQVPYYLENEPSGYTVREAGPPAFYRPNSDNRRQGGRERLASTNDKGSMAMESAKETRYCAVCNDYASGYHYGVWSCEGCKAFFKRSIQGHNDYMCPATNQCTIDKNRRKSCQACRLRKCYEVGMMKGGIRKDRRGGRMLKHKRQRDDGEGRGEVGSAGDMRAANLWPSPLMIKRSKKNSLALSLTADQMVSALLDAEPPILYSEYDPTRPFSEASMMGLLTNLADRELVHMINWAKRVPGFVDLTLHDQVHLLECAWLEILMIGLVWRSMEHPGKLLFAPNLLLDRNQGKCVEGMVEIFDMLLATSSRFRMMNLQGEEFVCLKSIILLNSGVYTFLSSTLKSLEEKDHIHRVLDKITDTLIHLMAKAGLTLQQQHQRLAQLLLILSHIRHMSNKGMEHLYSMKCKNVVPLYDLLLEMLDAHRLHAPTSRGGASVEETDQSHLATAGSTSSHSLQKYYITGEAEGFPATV
Procedure, shortened: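 Compound effects are measured against 17beta-estradiol stimulation in HEK293 cells with a UAS-controlled beta-lactamase reporter for ER-alpha. Exposure lasts 18 hr at 37C; LiveBLAzer B/G FRET substrate follows for 2 hr at room temperature.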

[4] = qHTS assay to identify small molecule antagonists of the estrogen receptor alpha (ER-alpha) signaling pathway - cell viability counter screen (AID 743074);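 further: HEK293 cells carrying ER-alpha-UAS-bla reporter stimulated with 17beta-estradiol; nearly all actives have a fitted effect of over 45% in size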
[5] = target: Estrogen receptor (Homo sapiens) (UniProt P03372); assay: qHTS assay to identify small molecule agonists of the estrogen receptor alpha (ER-alpha) signaling pathway (AID 743075); further: potency means the concentration at half of the fitted maximal effect
[6] = target: Estrogen receptor (Homo sapiens) (UniProt P03372); assay: qHTS assay to identify small molecule agonists of the estrogen receptor alpha (ER-alpha) signaling pathway using the BG1 cell line (AID 743079; active means well fitted curve in the direction sought with a large enough effect in the repeat runs; inconclusive means weak or mixed curves; inactive means no such curve, though single readings can be large; an effect the other way counts as inactive or inconclusive; further: nearly all actives have a fitted effect of over 20% in size; further: potency means the concentration at half of the fitted maximal effect); conditions: BG1Luc4E2 cells, ERE-luciferase agonist, 22 h; activation: at 70.3 µM (top of the series)
[7] = qHTS assay to identify small molecule antagonists of the estrogen receptor alpha (ER-alpha) signaling pathway using the BG1 cell line (AID 743080);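 further: BG1 cells stimulated with 17beta-estradiol alongside compound; nearly all actives have a fitted effect of over 25% in size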; further: potency means the concentration at half of the fitted maximal effect
Procedure, shortened: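 BG1Luc4E2, endogenous ER-alpha, 4xERE-luc; 5 d charcoal-stripped FBS, phenol red free; 24 h plating; cpd + 17beta-estradiol 21.5 h, 37 C/5% CO2; CellTiter-Fluor viability 30 min, then ONE-Glo luciferase 30 min RT.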

[8] = qHTS assay to identify small molecule antagonists of the estrogen receptor alpha (ER-alpha) signaling pathway using the BG1 cell line - cell viability counter screen (AID 743081; active means well fitted curve in the direction sought with a large enough effect in the repeat runs; inconclusive means weak or mixed curves; inactive means no such curve, though single readings can be large; an effect the other way counts as inactive or inconclusive;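 further: compound given together with 17beta-estradiol as the ER stimulus; nearly all actives have a fitted effect of over 45% in size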)
Aromatase (Homo sapiens) = Aromatase (Homo sapiens) (UniProt P11511); assay: qHTS assay to identify aromatase inhibitors (AID 743083; active means well fitted curve in the direction sought with a large enough effect in the repeat runs; inconclusive means weak or mixed curves; inactive means no such curve, though single readings can be large; an effect the other way counts as inactive or inconclusive; further: nearly all actives have a fitted effect of over 55% in size)
Chain of Aromatase (Homo sapiens) (P11511 whole entry, looked up): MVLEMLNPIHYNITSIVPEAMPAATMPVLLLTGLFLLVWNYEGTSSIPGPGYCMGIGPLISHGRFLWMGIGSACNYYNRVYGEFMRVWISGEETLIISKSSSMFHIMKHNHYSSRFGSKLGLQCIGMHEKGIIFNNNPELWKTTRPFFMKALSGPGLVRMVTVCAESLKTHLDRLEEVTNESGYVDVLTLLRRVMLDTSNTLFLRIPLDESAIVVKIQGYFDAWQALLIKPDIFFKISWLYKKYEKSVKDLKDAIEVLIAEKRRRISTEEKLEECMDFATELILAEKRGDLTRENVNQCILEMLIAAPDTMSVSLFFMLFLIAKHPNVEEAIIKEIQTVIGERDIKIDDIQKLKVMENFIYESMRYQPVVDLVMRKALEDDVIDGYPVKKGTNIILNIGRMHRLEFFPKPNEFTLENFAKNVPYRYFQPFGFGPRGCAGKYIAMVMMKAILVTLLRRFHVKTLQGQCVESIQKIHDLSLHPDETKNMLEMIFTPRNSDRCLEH

[9] = qHTS assay to identify small molecule antagonists of the thyroid receptor (TR) signaling pathway - cell viability counter screen (AID 743064; active means well fitted curve in the direction sought with a large enough effect in the repeat runs; inconclusive means weak or mixed curves; inactive means no such curve, though single readings can be large; an effect the other way counts as inactive or inconclusive; further: nearly all actives have a fitted effect of over 50% in size)
Procedure, shortened: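 CellTiter-Fluor readout, 30 min at 37 °C/5% CO2, following 23.5 h incubation of GH3.TRE-Luc cells with test compound and 1 nM T3 (final).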

For `c1cnc2cc3c(cc2n1)[C@@H]1CNC[C@H]3C1`, the Potency [1] was “inactive”, the Potency [2] was “inactive” and the Potency [3] was “inactive”. The Potency [4] was “inactive”, the Potency [5] was “inactive” and the Potency [6] was “inactive”. For the same compound, the Potency [7] was “inactive”, the Potency [8] was “inactive” and the Potency (Aromatase (Homo sapiens)) was “inactive”.
With `C#C[C@]1(O)CC[C@H]2[C@@H]3CCC4=CC(=O)CC[C@@H]4[C@H]3C(=C)C[C@@]21CC` the Potency [9] was “inactive”, the Potency [4] was “inactive” and the Potency [5] was 2390 nM [inconclusive] (active). The Potency [6] was 1880 nM (active) and the Potency (Aromatase (Homo sapiens)) was “inactive”.
With `CCCCC[C@H](O)/C=C/[C@H]1[C@H](O)CC(=O)[C@@H]1CCCCCCC(=O)O` the Potency [9] was “inactive”, the Potency [4] was “inactive” and the Potency [5] was “inactive”. For the same compound, the Potency [6] was “inactive”, the Potency [8] was “inactive” and the Potency (Aromatase (Homo sapiens)) was “inactive”.
In the case of `CN[C@@H]1[C@H](O[C@H]2[C@H](O[C@H]3[C@H](O)[C@@H](O)[C@H](N=C(N)N)[C@@H](O)[C@@H]3N=C(N)N)O[C@@H](C)[C@]2(O)CO)O[C@@H](CO)[C@H](O)[C@H]1O`, the Potency [9] is reported as “inactive”, the Potency [4] is reported as “inactive” and the Potency [8] is reported as “inactive”. The Potency (Aromatase (Homo sapiens)) was “inactive”.
For `CS(=O)(=O)OCC(O)C(O)COS(C)(=O)=O` (stereo unspecified), the Potency [1] was “inactive”, the Potency [2] was “inactive” and the Potency [3] was “inactive”. The Potency [4] was “inactive”, the Potency [5] was “inactive” and the Potency [6] was “inactive”. The Potency [7] was “inactive”, the Potency [8] was “inactive” and the Potency (Aromatase (Homo sapiens)) was “inactive”.
For `O=C(O)CO.[NH2-].[NH2-].[Pt+2]`, the Potency [1] was “inactive”, the Potency [2] was “inactive” and the Potency [3] was “inactive”. The Potency [4] was “inactive”, the Potency [5] was “inactive” and the Potency [6] was “inactive”. For the same compound, the Potency [7] was “inactive”, the Potency [8] was “inactive” and the Potency (Aromatase (Homo sapiens)) was “inactive”.
In the case of `CCCCCCCCCCCCCCCC(=O)OC[C@@H](O)[C@H]1OC[C@H](O)[C@H]1O`, the Potency [9] is reported as “inactive”, the Potency [3] is reported as “inactive” and the Potency [5] is reported as “inactive”. For the same compound, the Potency [6] was “inactive”, the Potency [7] was “inactive” and the Potency [8] was “inactive”. For the same compound, the Potency (Aromatase (Homo sapiens)) was “inactive”.
In the case of `O=C(NNCS(=O)(=O)O)c1ccncc1`, the Potency [1] is reported as “inactive”, the Potency [2] is reported as “inactive” and the Potency [3] is reported as “inactive”. For the same compound, the Potency [4] was “inactive”, the Potency [5] was “inactive” and the Potency [6] was “inactive”. The Potency [7] was “inactive”, the Potency [8] was “inactive” and the Potency (Aromatase (Homo sapiens)) was “inactive”.
In the case of `Cc1nc(NS(=O)(=O)c2ccc(N)cc2)nc(C)c1Br`, the Potency [1] is reported as “inactive”, the Potency [2] is reported as “inactive” and the Potency [4] is reported as “inactive”. The Potency [5] was “inactive”, the Potency [6] was “inactive” and the Potency [7] was “inactive”. The Potency [8] was “inactive” and the Potency (Aromatase (Homo sapiens)) was “inactive”.
In the case of `CCCCc1cc2c(=O)c(C(=O)OC)c[nH]c2cc1OCc1ccccc1`, the Potency [1] is reported as “inactive”, the Potency [2] is reported as “inactive” and the Potency [4] is reported as “inactive”. The Potency [5] was “inactive”, the Potency [6] was “inactive” and the Potency [7] was “inactive”. For the same compound, the Potency (Aromatase (Homo sapiens)) was “inactive”.
In the case of `C=CCNC1=C2C[C@@H](C)C[C@H](OC)[C@H](O)[C@@H](C)/C=C(\C)[C@H](OC(N)=O)[C@@H](OC)/C=C\C=C(/C)C(=O)NC(=CC1=O)C2=O`, the Potency [1] is reported as 335 nM (active), the Potency [2] is reported as “inactive” and the Potency [4] is reported as “inactive”. For the same compound, the Potency [5] was “inactive”, the Potency [7] was 237 nM (active) and the Potency (Aromatase (Homo sapiens)) was “inactive”.
For `CCN(CC)c1ccc(N=Nc2ccc(S(=O)(=O)N(C)C)cc2)c(S(=O)(=O)NCC[n+]2ccccc2)c1`, the Potency [1] was “inactive”, the Potency [2] was “inactive” and the Potency [3] was “inactive”. For the same compound, the Potency [4] was “inactive”, the Potency [5] was “inactive” and the Potency [7] was “inactive”. The Potency (Aromatase (Homo sapiens)) was “inactive”.
With `C=CC[C@@H]1/C=C(\C)C[C@H](C)C[C@H](OC)[C@H]2O[C@@](O)(C(=O)C(=O)N3CCCC[C@H]3C(=O)O[C@H](/C(C)=C/[C@@H]3CC[C@@H](O)[C@H](OC)C3)[C@H](C)[C@@H](O)CC1=O)[C@H](C)C[C@@H]2OC` the Potency [1] was “inactive”, the Potency [2] was “inactive” and the Potency [4] was “inactive”. The Potency [5] was “inactive”, the Potency [6] was “inactive” and the Potency [7] was “inactive”.
With `CCCCCCCCCCCCCCCC(=O)OCC(COC(=O)CCCCCCCCCCCCCCC)OC(=O)CCCCCCCCCCCCCCC` the Potency [1] was “inactive”, the Potency [2] was “inactive” and the Potency [3] was “inactive”. For the same compound, the Potency [4] was “inactive”, the Potency [5] was “inactive” and the Potency [7] was “inactive”. For the same compound, the Potency [8] was “inactive” and the Potency (Aromatase (Homo sapiens)) was “inactive”.
For `C#CCOc1ccc2c(C)cc(=O)oc2c1`, the Potency [1] was “inactive”, the Potency [2] was “inactive” and the Potency [4] was “inactive”. The Potency [5] was “inactive”, the Potency [6] was “inactive” and the Potency [7] was “inactive”. For the same compound, the Potency [8] was “inactive” and the Potency (Aromatase (Homo sapiens)) was “inactive”.
With `NCCCNCCCCNC(=O)C(O)NC(=O)CCCCCCN=C(N)N` (stereo unspecified) the Potency [1] was “inactive”, the Potency [2] was “inactive” and the Potency [3] was “inactive”. For the same compound, the Potency [4] was “inactive”, the Potency [5] was “inactive” and the Potency [6] was “inactive”. The Potency [7] was “inactive” and the Potency (Aromatase (Homo sapiens)) was “inactive”.
With `CC(C)c1nc(N(C)S(C)(=O)=O)nc(-c2ccc(F)cc2)c1/C=C/C(O)CC(O)CC(=O)O` (stereo unspecified) the Potency [1] was “inactive”, the Potency [2] was “inactive” and the Potency [3] was “inactive”. The Potency [4] was “inactive”, the Potency [5] was “inactive” and the Potency [6] was 26600 nM (active). For the same compound, the Potency [8] was “inactive”.
In the case of `C[C@@](Cc1ccc(O)c(O)c1)(NN)C(=O)O`, the Potency [1] is reported as “inactive”, the Potency [2] is reported as “inactive” and the Potency [3] is reported as “inactive”. For the same compound, the Potency [4] was “inactive”, the Potency [5] was “inactive” and the Potency [7] was “inactive”. For the same compound, the Potency [8] was “inactive” and the Potency (Aromatase (Homo sapiens)) was “inactive”.
